The subject of experiment [1] is Human papillomavirus type 1a protein E7 (residues 44-93). Description: HPV1a E7 fragment binders on microarrays, primary screen, biochemical, small-molecule microarray, residues 44-93, 635 nm fluorescence (AID 1108).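 Further: E7 fragment applied at 1 µg/mL in TBST for 1 h at 4 C; score combines spot fluorescence with its signal to noise ratio.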 The conditions noted are these: small-molecule microarray binding, fluorescence 635 nm; higher = more signal.
The nature of experiment [2]: modulators of HCV replicon luciferase signal, primary screen, HCV replication inhibitor project, Huh7 cells, luciferase reporter (AID 1109).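 Further: huh7 hepatoma cells harbouring a luciferase neomycin HCV replicon reporter; luciferase luminescence as measure of HCV replicon replication; test concentration not given here.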 The note with it: 48 h, higher = more signal. (A replicon is a self-replicating genome or part of one, used to study replication in cells.)
For experiment [3], the target named is Left-right determination factor 2 (Homo sapiens) (UniProt O00292). Kind of experiment: LEFTY2 binders on small-molecule microarrays, primary screen, biochemical, small-molecule microarray, 635 nm fluorescence scan (AID 1110). The note with it: LEFTY2 binding, higher = more signal.
Chain of Left-right determination factor 2 (Homo sapiens) (O00292 whole entry, looked up): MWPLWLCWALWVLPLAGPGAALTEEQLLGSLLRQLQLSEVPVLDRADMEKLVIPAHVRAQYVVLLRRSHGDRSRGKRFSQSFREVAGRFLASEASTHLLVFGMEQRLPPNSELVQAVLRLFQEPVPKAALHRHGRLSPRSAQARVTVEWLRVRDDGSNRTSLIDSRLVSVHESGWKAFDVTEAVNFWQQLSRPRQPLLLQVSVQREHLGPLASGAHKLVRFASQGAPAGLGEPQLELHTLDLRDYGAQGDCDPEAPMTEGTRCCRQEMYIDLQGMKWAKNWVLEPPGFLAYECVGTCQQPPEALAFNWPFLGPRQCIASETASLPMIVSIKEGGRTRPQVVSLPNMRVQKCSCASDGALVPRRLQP
The target of experiment [4] is Calmodulin-1 (Homo sapiens) (UniProt P0DP23). Kind of experiment: CALM1 binders on microarrays, EGTA buffer, profiling panel, biochemical, small-molecule microarray, Cy5-labelled CALM1 (AID 1111).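 Further: labelled calmodulin applied in Tris saline Tween buffer holding calcium plus EGTA and DTT.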 The note with it: Cy5-CALM1 binding fluorescence, higher = more signal.
For experiment [5] the target is unchanged. Kind of experiment: calcium-bound CALM1 binders on microarrays, profiling panel, artefact control for SMM control-protein annotation, biochemical, small-molecule microarray, Cy5-labelled CALM1, plus calcium (AID 1112).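 Further: score merges spot fluorescence with signal to noise from triplicate slides.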 The conditions noted are these: Cy5-CALM1 binding fluorescence, higher = more signal.
The nature of experiment [6]: small-molecule microarray binders of probe aWnt5a, primary screen, biochemical, biotinylated probe, 635/667 nm fluorescence (AID 1113).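 Further: score merges 667 nm fluorescence intensity with signal-to-noise per printed feature.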 The note with it: higher = more signal.
A short description of experiment [7]: small-molecule microarray binders of probe aShh, primary screen, biochemical, biotinylated probe, 635/667 nm fluorescence (AID 1114).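 Further: probe is biotin-labelled aShh protein from a stem cell growth factor screen; measures binding of labelled protein to compounds printed on the slide; score merges feature fluorescence at 667 nm with signal-to-noise.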 The note with it: higher = more signal.
Experiment [8] can be described thus: small-molecule microarray binders of probe aNog, primary screen, biochemical, biotinylated probe, 635/667 nm fluorescence (AID 1115).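 Further: probe is biotinylated aNog protein used at 0.15 µg/mL for 1 h at 4 C; z-score combines 667 nm fluorescence of each spot with its signal to noise.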 The note with it: higher = more signal.
Experiment [9] addresses Torsin-1A-interacting protein 1 (Homo sapiens) (UniProt Q5JTV8). Kind of experiment: LAP1 binders from COS7 cell lysate, primary screen, small-molecule microarray, 635/667 nm fluorescence (AID 1116). The conditions noted are these: COS7-hLAP1 lysate binding, 635 nm fluorescence, higher = more signal.
In experiment [10] the target is Alpha-bungarotoxin (Bungarus multicinctus) (UniProt P60615). Description: alpha-bungarotoxin binders on microarray, profiling panel, artefact control for SMM control protein annotation, biochemical, small-molecule microarray, Alexa647 label, 635/667 nm fluorescence (AID 1117). The conditions noted are these: alpha-BTX-A647 binding fluorescence, higher = more signal.
Chain of Alpha-bungarotoxin (Bungarus multicinctus) (P60615 whole entry, looked up): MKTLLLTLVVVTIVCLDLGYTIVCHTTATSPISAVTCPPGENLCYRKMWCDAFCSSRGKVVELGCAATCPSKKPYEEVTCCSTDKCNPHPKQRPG

Chain of Torsin-1A-interacting protein 1 (Homo sapiens) (Q5JTV8 whole entry, looked up): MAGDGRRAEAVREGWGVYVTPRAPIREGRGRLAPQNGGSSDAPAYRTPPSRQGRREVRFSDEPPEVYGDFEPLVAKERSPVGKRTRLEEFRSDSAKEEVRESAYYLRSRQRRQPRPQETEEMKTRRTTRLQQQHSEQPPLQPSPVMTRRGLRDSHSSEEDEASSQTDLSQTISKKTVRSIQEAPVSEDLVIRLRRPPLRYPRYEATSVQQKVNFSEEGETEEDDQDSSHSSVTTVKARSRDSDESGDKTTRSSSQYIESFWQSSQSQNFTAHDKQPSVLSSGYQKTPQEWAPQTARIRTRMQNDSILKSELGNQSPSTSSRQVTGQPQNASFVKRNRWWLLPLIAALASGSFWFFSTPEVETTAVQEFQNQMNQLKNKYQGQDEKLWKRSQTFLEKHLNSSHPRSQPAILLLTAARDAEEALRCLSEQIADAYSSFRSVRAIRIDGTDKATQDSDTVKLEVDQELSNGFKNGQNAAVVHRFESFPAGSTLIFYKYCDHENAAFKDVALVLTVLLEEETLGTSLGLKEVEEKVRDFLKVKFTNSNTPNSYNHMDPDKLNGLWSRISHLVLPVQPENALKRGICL

On to `COC(=O)c1c(CC[C@@H](CO)NC(=O)N[C@H](Cn2cc(C3(O)CCCCC3)nn2)C(C)C)oc(C(C)=O)c1C(=O)OC`, for which the composite z-score was 1.01 in [1]; 0.724 in [3]; 0.169 in experiment [4]; -0.715 in [5]; 0.002 in experiment [6]; 0.151 in experiment [7]. Further, the composite z-score was determined as 0.141 in [8], 0.748 in experiment [9] and 1.65 in experiment [10]. The z-score in experiment [2] is -0.415.

For the molecule `CN1C(=O)C2C=CC(C(O)C#Cc3ccccc3)N(Nc3ccccc3)C2C1=O` (stereo not given), the composite z-score is 1.45 in experiment [1]; 0.302 in experiment [3]; 1.18 in experiment [4]; 0.533 in [5]; 0.0381 in experiment [6]; -0.0243 in experiment [7]. In addition, the composite z-score was determined as 1.35 in [8], 1.11 in [9] and 1.35 in experiment [10]. The same molecule showed a z-score in experiment [2] of 0.234.

On to `CN(C)C(=O)[C@@]1(CCS(=O)(=O)c2ccccc2)N=C(c2ccc(OCCCO)cc2)O[C@H]1c1ccccc1`, for which the composite z-score in experiment [1] was 1.46; in experiment [3] it was -0.757; in experiment [4], 1.47; in experiment [5], 0.759; in experiment [6], 0.16; in experiment [7], 0.207. Further, the composite z-score was found to be 0.812 in [8], 1.84 in experiment [9] and 1.9 in experiment [10]. Also, the z-score in experiment [2] was -1.76.

Turning to `CC(C)[Si](C#C[Si](C(C)C)(C(C)C)C(C)C)(O[C@H](C)c1cn([C@H](CO)Cc2ccccc2)nn1)C(C)C`, the composite z-score in [1] is 0.534; in experiment [3], 0.182; in [4], -0.0641; in experiment [5], -0.393; in experiment [6], -0.0924; in experiment [7], -0.0977. In addition, the composite z-score in experiment [8] is -0.122; in experiment [9] it was 0.227; in experiment [10], -0.0846. The z-score in experiment [2] is -0.677.

For `O=C1O[C@H](c2ccccc2)[C@H](c2ccccc2)N2[C@H]1[C@@H](C(=O)NC[C@H](O)c1ccccc1)[C@]1(C(=O)Nc3ccc(C#CCCO)cc31)[C@H]2c1ccc(OCCO)cc1`, the composite z-score in [1] is 1.1; in experiment [3], -0.312; in experiment [4] it was 1.1; in experiment [5], 0.547; in experiment [6] it was -0.0758; in [7], 0.241. Besides, the composite z-score in experiment [8] amounted to 0.509; in [9] it was 0.213; in [10], 1.16. The z-score in experiment [2] is -1.32.

For the molecule `O=C1O[C@H](c2ccccc2)[C@H](c2ccccc2)N2[C@H]1[C@@H](C(=O)N1CCN(c3ncccn3)CC1)[C@]1(C(=O)Nc3ccc(C#CC4(O)CCCCCC4)cc31)[C@H]2c1ccc(OCCO)cc1`, the composite z-score in [1] is 1.44; in [3], 1.51; in [4] it was 2.26; in experiment [5], 1.24; in [6], 0.793; in experiment [7], 0.543. Besides, the composite z-score was 2.34 in experiment [8], 3.93 in experiment [9] and 2.81 in experiment [10]. Besides, in [2], the z-score is -1.58.

Take `CC(C)C[C@@H]1NC(=O)[C@@H]2C[C@H](C(=O)NCCCCN(C)C)[C@H](c3cccc(OCCO)c3)N2C1=O`: the composite z-score was 0.314 in [1]; -0.113 in experiment [3]; 0.0053 in experiment [4]; -0.0276 in [5]; -0.221 in experiment [6]; -0.138 in experiment [7]. In addition, the composite z-score was -0.313 in experiment [8], -0.249 in experiment [9] and -0.555 in [10]. In addition, the z-score in experiment [2] was -0.138.

Consider `Cc1ccc(S[C@]2(C(=O)O)CC(=O)N(C3Cc4ccccc4C3)[C@@H]2c2ccc(CO)cc2)cc1`, for which the composite z-score is 0.0922 in experiment [1]; -1.07 in [3]; 0.967 in experiment [4]; 1.1 in experiment [5]; 0.0077 in [6]; -0.0322 in experiment [7]. Besides, the composite z-score is 0.649 in experiment [8], 0.0148 in [9] and 0.0125 in experiment [10]. Besides, the z-score in [2] is -0.0907.

For the molecule `CC(C)(C)OC(=O)CC[C@@]1(C(=O)NCc2ccccc2)N=C(c2ccc(OCCCO)cc2)O[C@@H]1c1ccccc1N=[N+]=[N-]`, the composite z-score in experiment [1] worked out at 0.912; in experiment [3], 0.529; in [4], 1.15; in [5], 0.493; in [6], 0.112; in [7], 0.232. Further, the results for the composite z-score in experiment [8], in [9] and in experiment [10] were 1.9, 0.899 and 2.1, respectively. Moreover, in experiment [2], the z-score is -0.339.

Take `CO[C@]12C=C(Br)[C@@H](C[C@@H]1c1cccc(C)c1)[C@@]1(CO1)C2=O`: the composite z-score in experiment [1] is 0.194; in experiment [3], 0.334; in experiment [4] it was -0.426; in experiment [5], -0.83; in experiment [6], -0.247; in [7], -0.2. The composite z-score is -0.0852 in experiment [8], -0.373 in [9] and -0.157 in experiment [10]. In addition, in experiment [2], the z-score was -3.39.

As for `CC1CC/C=C\[C@H]2OC34C=CCN(C(C)C)C(=O)[C@H]3N(CCCCCCO)C(=O)[C@@H]4C2C(=O)O1` (stereo not given in full), the composite z-score in experiment [1] is -1.9; in [3], -0.83; in experiment [4], -0.295; in experiment [5] it was 0.571; in [6], -0.15; in [7] it was -0.117. Also, the composite z-score in experiment [8] is 0.0595; in experiment [9], -0.673; in experiment [10] it was -0.706. In addition, the z-score in [2] is -0.729.

In the case of `O=C(NCC(F)(F)F)[C@@H]1c2ccccc2C(=O)N(Cc2cc(F)cc(C(F)(F)F)c2)[C@H]1c1ccc(CO)cc1`, the composite z-score in experiment [1] was 0.463; in experiment [3], -1.53; in [4] it was 0.152; in [5], 0.712; in experiment [6] it was -0.096; in [7], -0.0709. Also, the composite z-score in [8] was -0.074; in experiment [9], -0.468; in experiment [10], -0.758. Also, the z-score in experiment [2] was -0.661.

Consider `Cc1ccc(S[C@]2(C(=O)NCC(F)(F)F)CC(=O)N(Cc3ccccc3C(F)(F)F)[C@@H]2c2ccc(CO)cc2I)cc1`, for which the composite z-score in experiment [1] is -0.784; in experiment [3], -2.12; in experiment [4], -0.423; in experiment [5], -0.214; in experiment [6] it was -0.0944; in [7] it was 0.0483. The figures for the composite z-score in experiment [8], in experiment [9] and in experiment [10] were -0.161, -0.531 and 0.444, respectively. Also, the z-score in [2] was -0.414.

These data come from PubChem BioAssay.
